# In PubChem BioAssay AID1159580 (chemical genetic matrix, 2015):
# Screen size: about 5,500 compounds; about 2,000 (36%) were called active. Inconclusive results (about 18%) are left out. The list shows a part of the results. Values without a mark were called inactive. Cut-off read from the data, not from the text of the source: active = normalized growth mostly below about 0.91 (no sharp cut-off); inconclusive = no clear call, values can overlap the other calls; inactive = mostly above about 0.92.
# Experiment: chemical genetic growth profiling, strain panel (AID 1159580);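 note: tested at 20 µM; growth read once vehicle control cultures reached saturation at 30 °C; 1 = growth at the plate median or of vehicle wells; lower values mean less growth of the strain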
# Settings: S. cerevisiae deletion strains, growth OD
# [1] = locus YDL101C, strain DUN1, hits give low values
# [2] = locus YHR030C, strain SLT2, hits give low values
structure (smiles),measurement,setting,value
O=S(=O)(Oc1ccc(-c2csnn2)cc1)c1ccccc1Cl,normalized growth,"locus YAR019C, strain CDC15, hits give low values",0.965
same,normalized growth,"locus YBL105C, strain PKC1, hits give low values",0.98
same,normalized growth,"locus YBR135W, strain CKS1, hits give low values",0.966
same,normalized growth,"locus YBR136W, strain MEC1, hits give low values",0.963
same,normalized growth,"locus YBR160W, strain CDC28, hits give low values",0.971
same,normalized growth,"locus YDL017W, strain CDC7, hits give low values",0.974
same,normalized growth,"locus YDL028C, strain MPS1, hits give low values",0.968
same,normalized growth,[1],0.956
same,normalized growth,"locus YDL108W, strain KIN28, hits give low values",0.967
same,normalized growth,"locus YDL132W, strain cdc53, hits give low values",0.971
same,normalized growth,"locus YDL214C, strain PRR2, hits give low values",0.939
same,normalized growth,"locus YDR052C, strain DBF4, hits give low values",0.978
same,normalized growth,"locus YDR054C, strain cdc34, hits give low values",0.979
same,normalized growth,"locus YDR226W, strain ADK1, hits give low values",0.969
same,normalized growth,"locus YDR477W, strain SNF1, hits give low values",0.94
same,normalized growth,"locus YER123W, strain YCK3, hits give low values",0.915
same,normalized growth,"locus YER133W, strain GLC7, hits give low values",0.939
same,normalized growth,"locus YFL009W, strain cdc4, hits give low values",0.973
same,normalized growth,"locus YFL029C, strain CAK1, hits give low values",0.963
same,normalized growth,"locus YFR003C, strain YPI1, hits give low values",0.972
same,normalized growth,"locus YFR019W, strain FAB1, hits give low values",0.913
same,normalized growth,"locus YFR028C, strain CDC14, hits give low values",0.957
same,normalized growth,"locus YGR040W, strain KSS1, hits give low values",0.934
same,normalized growth,"locus YGR052W, strain FMP48, hits give low values",0.969
same,normalized growth,"locus YGR092W, strain DBF2, hits give low values",0.935
same,normalized growth,[2],0.907
same,normalized growth,"locus YHR079C, strain IRE1, hits give low values",0.929
same,normalized growth,"locus YHR082C, strain KSP1, hits give low values",0.948
same,normalized growth,"locus YHR205W, strain SCH9, hits give low values",0.946
same,normalized growth,"locus YIL147C, strain SLN1, hits give low values",0.968
same,normalized growth,"locus YJL095W, strain BCK1, hits give low values",0.936
same,normalized growth,"locus YJL128C, strain PBS2, hits give low values",0.938
same,normalized growth,"locus YJL157C, strain FAR1, hits give low values",0.947
same,normalized growth,"locus YJR016C, strain ILV3, hits give low values",0.978
same,normalized growth,"locus YJR066W, strain TOR1 (second series), hits give low values",0.909
same,normalized growth,"locus YJR066W, strain TOR1, hits give low values",0.921
same,normalized growth,"locus YKL048C, strain ELM1, hits give low values",0.988
same,normalized growth,"locus YKL067W, strain YNK1, hits give low values",0.933
same,normalized growth,"locus YKL101W, strain HSL1, hits give low values",0.951
same,normalized growth,"locus YKL193C, strain SDS22, hits give low values",0.967
same,normalized growth,"locus YKL203C, strain TOR2, hits give low values",0.989
same,normalized growth,"locus YLR113W, strain HOG1, hits give low values",0.854 (active)
same,normalized growth,"locus YLR133W, strain CKI1, hits give low values",0.947
same,normalized growth,"locus YLR403W, strain SFP1, hits give low values",0.927
same,normalized growth,"locus YML070W, strain DAK1, hits give low values",0.922
same,normalized growth,"locus YMR001C, strain CDC5, hits give low values",0.968
same,normalized growth,"locus YMR205C, strain PFK2 (second series), hits give low values",0.941
same,normalized growth,"locus YMR277W, strain FCP1, hits give low values",0.965
same,normalized growth,"locus YNL006W, strain LST8, hits give low values",0.981
same,normalized growth,"locus YNL020C, strain ARK1, hits give low values",0.973
same,normalized growth,"locus YNL161W, strain CBK1, hits give low values",0.969
same,normalized growth,"locus YNL183C, strain NPR1, hits give low values",0.896
same,normalized growth,"locus YNL207W, strain RIO2, hits give low values",0.971
same,normalized growth,"locus YNL222W, strain SSU72, hits give low values",0.975
same,normalized growth,"locus YNL307C, strain MCK1 (second series), hits give low values",0.96
same,normalized growth,"locus YOL078W, strain AVO1, hits give low values",0.974
same,normalized growth,"locus YOL136C, strain PFK27, hits give low values",0.916
same,normalized growth,"locus YOR061W, strain CKA2, hits give low values",0.923
same,normalized growth,"locus YOR119C, strain RIO1, hits give low values",0.964
same,normalized growth,"locus YOR231W, strain MKK1, hits give low values",0.906
same,normalized growth,"locus YOR329C, strain SCD5, hits give low values",0.966
same,normalized growth,"locus YPL031C, strain PHO85, hits give low values",0.946
same,normalized growth,"locus YPL153C, strain RAD53, hits give low values",0.956
same,normalized growth,"locus YPL204W, strain HRR25, hits give low values",0.931
same,normalized growth,"locus YPL209C, strain IPL1, hits give low values",0.975
same,normalized growth,"locus YPL256C, strain CLN2, hits give low values",0.881
same,normalized growth,"locus YPR025C, strain CCL1, hits give low values",0.968
same,normalized growth,"locus YPR106W, strain ISR1, hits give low values",0.961
same,normalized growth,"locus YPR111W, strain DBF20, hits give low values",0.964
same,normalized growth,"strain NNK1, hits give low values",0.96
same,normalized growth,"strain TSCII, hits give low values",0.995
N/C(=N/OC(=O)c1ccccc1)c1ccc(-c2csnn2)cc1,normalized growth,"locus YAL013W, strain DEP1, hits give low values",0.998
same,normalized growth,"locus YBR229C, strain ROT2, hits give low values",0.988
same,normalized growth,[1],0.984
same,normalized growth,"locus YDL134C, strain PPH21, hits give low values",1.01
same,normalized growth,"locus YDR150W, strain NUM1, hits give low values",0.965
same,normalized growth,"locus YEL061C, strain CIN8, hits give low values",0.991
same,normalized growth,"locus YGR078C, strain PAC10, hits give low values",1
same,normalized growth,[2],1.08
same,normalized growth,"locus YHR087W, strain rtc3, hits give low values",0.993
same,normalized growth,"locus YJL187C, strain SWE1, hits give low values",1.02
same,normalized growth,"locus YJR043C, strain POL32, hits give low values",1.01
same,normalized growth,"locus YJR075W, strain HOC1, hits give low values",1.02
same,normalized growth,"locus YLR039C, strain RIC1, hits give low values",1.03
same,normalized growth,"locus YLR058C, strain SHM2 (second series), hits give low values",1
same,normalized growth,"locus YLR085C, strain ARP6, hits give low values",1.01
same,normalized growth,"locus YLR262C, strain YPT6, hits give low values",1.01
same,normalized growth,"locus YML094W, strain GIM5, hits give low values",0.993
same,normalized growth,"locus YMR219W, strain ESC1, hits give low values",1
same,normalized growth,"locus YMR263W, strain SAP30, hits give low values",1.03
same,normalized growth,"locus YNL153C, strain GIM3, hits give low values",1
same,normalized growth,"locus YNL298W, strain CLA4 (second series), hits give low values",1.01
same,normalized growth,"locus YNL322C, strain KRE1, hits give low values",1.01
same,normalized growth,"locus YNR030W, strain Alg12, hits give low values",1
same,normalized growth,"locus YOL006C, strain TOP1, hits give low values",1.07
same,normalized growth,"locus YPL055C, strain LGE1, hits give low values",0.905
same,normalized growth,"locus YPL241C, strain CIN2, hits give low values",1
same,normalized growth,"locus YPR135W, strain CTF4, hits give low values",1.04
